Out of some 1,200 compounds screened, about 950 (79%) were called active.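 Rule for the calls: active = signal rises and fitted curve reaches 40% activity at or below the top valid tested dose, in every replicate test; inconclusive = replicate tests give mixed calls; inactive = the rest, including activity in the opposite direction.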 So high a share suggests a set chosen from earlier hits. Not all results are given here. Potency and affinity values are given separately.
Assay: compounds raising Bmi1 reporter signal – mouse embryonic stem cells, luciferase, cherry-pick, esBAF inhibitor project, dose response (AID 651717);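 note: luciferase knocked into Bmi1 locus with EF-1a renilla as cell number control; rising ratio signals esBAF inhibition which derepresses Bmi1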
Conditions: mESC Bmi1-luciferase reporter, firefly/renilla ratio, 24 h, hits give high values; at 35 µM unless noted

Row | SMILES | max activity
1 | Cc1ccc(S(=O)(=O)NCc2ccccc2)cc1C(=O)NC1CCC(C)CC1 (centres undefined) | 29.1% [at 4.2 µM] (inactive)
2 | CN(C)Cc1c(C(=O)N/N=C/c2ccccc2OCc2c(F)cccc2Cl)nnn1-c1nonc1N | 19.7% [at 4.2 µM] (inactive)
3 | C[C@H](CO)N1C[C@H](C)[C@@H](CN(C)S(=O)(=O)c2cn(C)cn2)OCCCC[C@H](C)Oc2ccc(NC(=O)Nc3ccc4c(c3)OCO4)cc2C1=O | 18.2% (inactive)
4 | C[C@H]1CCCCO[C@@H](CN(C)C(=O)Nc2ccccc2)[C@@H](C)CN([C@@H](C)CO)C(=O)c2cc(NC(=O)Nc3ccc4c(c3)OCO4)ccc2O1 | 11.1% [at 4.2 µM] (inactive)
5 | O=C(O)C/C(=C\c1cc(Br)cs1)c1nc2ccccc2o1 | 31.8% (inactive)
6 | Cc1cccc(N2CCN(C(=O)c3ccc4nc(N5CCCCC5)sc4c3)CC2)c1C | -28.5% (inactive)
7 | O=C(CSc1nnc(Nc2ccccc2F)s1)Nc1cccc(S(=O)(=O)N2CCCCC2)c1 | 20.6% [at 16 µM] (inactive)
8 | C[C@H](CO)N1C[C@H](C)[C@@H](CN(C)Cc2ccncc2)Oc2c(NC(=O)Nc3ccc4c(c3)OCO4)cccc2C1=O | 39.5% [at 0.26 µM] (inactive)
9 | O=C1CCC[C@@H]2C[C@@]3(C[C@@H]4CCN1[C@H]24)Nc1cc(Cl)c(Cl)cc1NC3=NCc1ccccc1 | 15.2% [at 4.2 µM] (inactive)
10 | CCCCC(=O)c1c(O)c2ccccc2oc1=O | 28.9% (inactive)
11 | O=C(Nc1ccc(F)c(Cl)c1)c1ccccc1NC(=O)C1CCCCC1C(=O)O (centres undefined) | 26.5% (inactive)
12 | O=C(O)CCN1C(=O)/C(=C\c2cccc(OCC(=O)Nc3ccc(Cl)cc3)c2)SC1=S | 38% (inactive)
13 | O=S(=O)(/N=C(/Nc1nc2ccccc2s1)c1ccccc1)c1ccccc1 | 34.6% [at 16 µM] (inactive)
14 | Clc1ccc(CSc2ncn(-c3ccccc3)n2)cc1 | 27% (inactive)
15 | Cc1cc(C)n2nc(SCc3nnc(SCc4ccccc4C)s3)nc2n1 | 26.5% (inactive)
16 | CN(C)Cc1c(O)ccc2c(=O)c(-c3ccc(Cl)cc3)coc12 | 24.4% (inactive)
17 | C[C@H](CO)N1C[C@H](C)[C@@H](CN(C)C(=O)Nc2ccc3c(c2)OCO3)Oc2c(NS(=O)(=O)c3cn(C)cn3)cccc2C1=O | 30.6% (inactive)
18 | COc1ccc2c(c1OC)C(=O)OC2Nc1nc(-c2cc3cc([N+](=O)[O-])ccc3oc2=O)cs1 (centres undefined) | 38.4% (inactive)
19 | O=C(NN=C1CCCC1)c1ccccc1O | 17.2% [at 4.2 µM] (inactive)
20 | CCOc1ccc(/C=N/NC(=O)c2ccccc2O)cc1CN1CC2CC(C1)c1cccc(=O)n1C2 (centres undefined) | 21.1% [at 16 µM] (inactive)
21 | C[C@H](CO)N1C[C@H](C)[C@H](CN(C)C(=O)Nc2ccccc2)OCCCC[C@H](C)Oc2ccc(NC(=O)Nc3ccc4c(c3)OCO4)cc2C1=O | -15.5% [at 0.26 µM] (inactive)
22 | COc1ccc(-c2noc(C3CCCN(C(=O)Nc4ccccc4)C3)n2)cc1 (centres undefined) | 16.1% (inactive)

Row | SMILES | max activity
23 | C[C@H]1CN([C@@H](C)CO)C(=O)c2cc(NC(=O)Cc3ccccc3)ccc2O[C@H]1CN(C)C(=O)Nc1ccc2c(c1)OCO2 | 21% [at 0.5 µM] (inactive)
24 | CN(C)c1ccc(C(=O)Nc2cccc(S(=O)(=O)NC3=NCCCCC3)c2)cc1 | 11.6% [at 16 µM] (inactive)
25 | CCOC(=O)C1CCN(Cc2nc3ccc([N+](=O)[O-])cc3c(=O)n2-c2ccc(OC)cc2OC)CC1 | 8.71% [at 4.2 µM] (inactive)
26 | COc1ccc(CCC(=O)N/N=C/c2ccc3c(c2)OCO3)cc1 | 7.2% (inactive)
27 | O=C(Nc1cccc(F)c1)Nc1cccc(Cl)c1 | 39.5% [at 16 µM] (inactive)
28 | COc1ccc(NC(=O)Nc2cccc3c2O[C@@H](CN(C)C(=O)Nc2cccc4ccccc24)[C@H](C)CN([C@@H](C)CO)C3=O)cc1 | 22.8% (inactive)
29 | C[C@H]1CN([C@@H](C)CO)C(=O)c2cc(NS(=O)(=O)c3ccc(F)cc3)ccc2O[C@@H]1CN(C)C(=O)Nc1ccc2c(c1)OCO2 | 3.44% [at 4.2 µM] (inactive)
30 | C[C@H](CO)N1C[C@H](C)[C@H](CN(C)C(=O)NC2CCCCC2)OCCCC[C@H](C)Oc2ccc(NC(=O)Nc3ccc4c(c3)OCO4)cc2C1=O | 27% (inactive)
31 | C[C@H]1CCCCO[C@H](CN(C)C(=O)NC2CCCCC2)[C@@H](C)CN([C@@H](C)CO)C(=O)c2cc(NC(=O)Nc3ccc4c(c3)OCO4)ccc2O1 | 10.1% (inactive)
32 | Cc1c(Cl)cccc1N1C(=O)CC(N(O)c2ccccc2)C1=O (centres undefined) | 13.3% (inactive)
33 | Cc1ccc(S(=O)(=O)Nc2cccc3c2O[C@H](CN(C)C(=O)Nc2ccc4c(c2)OCO4)[C@@H](C)CN([C@H](C)CO)C3=O)cc1 | -41% [at 16 µM] (inactive)
34 | O=C(OCc1ccccc1)N1CCC2CC1c1ccc(/C=C/CCCCl)cc12 (centres undefined) | -25.2% [at 16 µM] (inactive)
35 | C[C@@H]1CN([C@@H](C)CO)C(=O)c2cccc(NC(=O)Nc3ccccc3)c2O[C@H]1CN(C)C(=O)Nc1ccc2c(c1)OCO2 | -14.4% (inactive)
36 | C[C@H]1CN([C@@H](C)CO)C(=O)c2cccc(NC(=O)Nc3ccccc3)c2O[C@@H]1CN(C)C(=O)Nc1ccc2c(c1)OCO2 | -6.52% (inactive)
37 | Cc1ccc(S(=O)(=O)Nc2cccc3c2O[C@@H](CN(C)C(=O)Nc2ccc4c(c2)OCO4)[C@H](C)CN([C@@H](C)CO)C3=O)cc1 | -16.1% (inactive)
38 | C[C@@H]1CN([C@H](C)CO)C(=O)c2cccc(NC(=O)Nc3ccc4c(c3)OCO4)c2O[C@H]1CN(C)Cc1ccccc1 | 36.6% [at 0.26 µM] (inactive)
39 | CO[C@@H]1CN(C)C(=O)c2ccc(NC(=O)Nc3cccc(F)c3)cc2OC[C@@H](C)N(C(=O)Nc2c(C)noc2C)C[C@H]1C | 7.7% [at 0.56 µM] (inactive)
40 | O=C(NCc1cccs1)c1cc2c(s1)-c1ccccc1OC2 | 20.6% [at 8 µM] (inactive)
41 | CCCOc1c(Br)cc(C2C3=C(CCCC3=O)N(CC)C3=C2C(=O)CCC3)cc1OC | -53.8% [at 16 µM] (inactive)
42 | Cc1ccc(CN2CN(S(=O)(=O)c3cccs3)c3nc4ccccc4nc32)cc1 | -38.8% (inactive)
43 | O=C(O)c1ccc(NCc2cccnc2)cc1 | 12.2% (inactive)
44 | C[C@@H]1CN([C@@H](C)CO)C(=O)c2c(c3ccccc3n2C)-c2ccccc2CO[C@@H]1CN(C)C(=O)Nc1ccc2c(c1)OCO2 | -11.1% (inactive)

Row | SMILES | max activity
45 | C[C@@H]1CCCCO[C@@H](CN(C)S(=O)(=O)c2cn(C)cn2)[C@@H](C)CN([C@@H](C)CO)C(=O)c2cc(NC(=O)Nc3ccc4c(c3)OCO4)ccc2O1 | 3.24% [at 30 µM] (inactive)
46 | CC1CCN(c2ccc(C(=O)NCc3cccs3)cn2)CC1 | 20.2% [at 8 µM] (inactive)
47 | COc1ccc(N(CCC(=O)NCCc2ccccc2)S(=O)(=O)c2ccc(C)cc2C)cc1 | 24.7% [at 8 µM] (inactive)
48 | COc1ccc(CN2C[C@@H](C)[C@H](OC)CN(C)C(=O)c3ccc(NC(=O)c4nc5ccccc5s4)cc3OC[C@H]2C)cc1 | 13.2% [at 3.8 µM] (inactive)
49 | Cc1ccc(CNC(=O)c2cccc3c2C(=O)c2ccc(N4CCC(C)CC4)cc2S3(=O)=O)cc1 | -5.88% [at 0.5 µM] (inactive)
50 | O=C(NCc1cccs1)Nc1cccc(Cl)c1 | -20.3% (inactive)
51 | C[C@@H]1CN([C@@H](C)CO)C(=O)c2cccc(NC(=O)Nc3ccc4c(c3)OCO4)c2O[C@H]1CN(C)Cc1ccc(Cl)c(Cl)c1 | -35% [at 18 µM] (inactive)
52 | C/C(=N\NC(=O)c1ccc(Cn2cc(Br)cn2)o1)c1ccc(NC(=O)c2ccoc2C)cc1 | 18.3% [at 16 µM] (inactive)
53 | Cc1cccc(-c2nnc(-c3cccc(NC(=O)Cc4cccs4)c3)o2)c1 | 34.9% (inactive)
54 | Cc1ccc(S(=O)(=O)Nc2cccc(-c3ccc(N4CCCCCC4)nn3)c2)cc1 | 29.4% [at 4.2 µM] (inactive)
55 | Cc1ccc(S(=O)(=O)Nc2cccc(-c3ccc(N4CCCCCC4)nn3)c2)c(C)c1 | 27.4% [at 4.2 µM] (inactive)
56 | C[C@@H]1CN([C@@H](C)CO)S(=O)(=O)c2ccc(-c3ccc(F)cc3)cc2O[C@H]1CN(C)C(=O)C1CC1 | -26.9% (inactive)
57 | C[C@H]1CCCCO[C@H](CN(C)C(=O)Nc2ccc(F)cc2)[C@@H](C)CN([C@@H](C)CO)C(=O)c2cc(NC(=O)Nc3ccc4c(c3)OCO4)ccc2O1 | -13.8% [at 8 µM] (inactive)
58 | C[C@H]1CCCCO[C@@H](CN(C)Cc2ccncc2)[C@@H](C)CN([C@@H](C)CO)C(=O)c2cc(NC(=O)Nc3ccc4c(c3)OCO4)ccc2O1 | -19.5% (inactive)
59 | C[C@H](CO)N1C[C@H](C)[C@H](CN(C)Cc2ccncc2)OCCCC[C@H](C)Oc2ccc(NC(=O)Nc3ccc4c(c3)OCO4)cc2C1=O | -10.9% (inactive)
60 | C[C@@H]1CCCCO[C@@H](CN(C)Cc2ccncc2)[C@@H](C)CN([C@@H](C)CO)C(=O)c2cc(NC(=O)Nc3ccc4c(c3)OCO4)ccc2O1 | 11% (inactive)
61 | C[C@H](CO)N1C[C@H](C)[C@@H](CN(C)Cc2ccc(-c3ccccc3)cc2)Oc2c(NC(=O)Nc3ccc4c(c3)OCO4)cccc2C1=O | -20.6% (inactive)
62 | CCc1c(C(=O)Nc2ccc(C)c(C)c2)[nH]c(C)c1C(C)=O | 13.1% [at 4.2 µM] (inactive)
63 | O=C(CNc1ccc(Br)cc1)c1ccc(Br)s1 | 12.9% [at 4.2 µM] (inactive)
64 | COc1ccc2oc(C(=O)OCC(=O)Nc3ccc(C)c(S(=O)(=O)N4CCOCC4)c3)c(C)c2c1 | 34.7% (inactive)

Reference: PubChem BioAssay AID651717 (Broad Institute, 2012)
